# Measurements from PubChem BioAssay (NCI).
# Compounds without any hit were thinned out: in the full panel of roughly 83,000, 20% have a hit.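 48-hour exposure, single concentration, 96-well plates; percent growth endpoint where 0 means no net growth. Active: below 10.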 A number with no mark means an inactive call. Active and inactive are the calls of the source.
# Legend:
# Experiment in all cases: NCI-60 one-dose screen, 48 h (100 = growth as untreated, 0 = no growth, -100 = all killed)
# Settings in all cases: 10 µM unless noted
# NCI-H23 lung = test system: NCI-H23 lung
# NCI-H226 lung = test system: NCI-H226 lung
# NCI-H322M lung = test system: NCI-H322M lung
# HOP-62 NSCLC = test system: HOP-62 NSCLC
# NCI-H460 lung = test system: NCI-H460 lung
# HOP-92 NSCLC = test system: HOP-92 NSCLC
# NCI-H522 lung = test system: NCI-H522 lung
# A549/ATCC NSCLC = test system: A549/ATCC NSCLC
# 786-0 renal = test system: 786-0 renal
# COLO 205 colon = test system: COLO 205 colon
# DU-145 prostate = test system: DU-145 prostate
# K-562 leukemia = test system: K-562 leukemia
# MALME-3M melanoma = test system: MALME-3M melanoma
# MDA-MB-231 breast = test system: MDA-MB-231 breast
# RXF 393 renal = test system: RXF 393 renal
# SF-268 CNS = test system: SF-268 CNS
# SF-295 CNS = test system: SF-295 CNS
# SF-539 CNS = test system: SF-539 CNS
# UACC-257 melanoma = test system: UACC-257 melanoma
# M14 melanoma = test system: M14 melanoma
Compound,growth (NCI-H23 lung),growth (NCI-H226 lung),growth (NCI-H322M lung),growth (HOP-62 NSCLC),growth (NCI-H460 lung),growth (HOP-92 NSCLC),growth (NCI-H522 lung),growth (A549/ATCC NSCLC),growth (786-0 renal),growth (COLO 205 colon),growth (DU-145 prostate),growth (K-562 leukemia),growth (MALME-3M melanoma),growth (MDA-MB-231 breast),growth (RXF 393 renal),growth (SF-268 CNS),growth (SF-295 CNS),growth (SF-539 CNS),growth (UACC-257 melanoma),growth (M14 melanoma)
CCOC(=O)C1=C(N)Oc2cc(OC)ccc2C1c1ccc(F)c(F)c1 (stereo not given),45.1%,68%,46.8%,37.7%,16.8%,73.6%,-6.42% (active),42.1%,33.1%,25.2%,37.7%,11.2%,59.3%,47.4%,-9.59% (active),51.3%,17.7%,17.8%,53.4%,18%
CCCC(=O)Oc1ccc(/C(=C(\C)c2ccc(OC)cc2)c2ccc(OCCN3CCCCC3)cc2)cc1,79.3%,83.5%,89.7%,86.1%,87.1%,69%,78.9%,76.8%,67.1%,67.6%,87.1%,21.9%,61.9%,109%,66.2%,83.1%,61.5%,65.5%,68.5%,33.8%
CCN(CC)CC(=O)Nc1c(C)cccc1C,106%,92.9%,90.2%,106%,112%,104%,101%,104%,95.4%,115%,121%,99.8%,93.3%,108%,102%,108%,89.8%,104%,108%,100%
CCN(CC)CCN1C(=O)c2c(c3c4ccccc4[nH]c3c3[nH]c4ccccc4c23)C1=O,85.6%,86.6%,66.6%,64.7%,69%,86.4%,69.4%,82.2%,83.6%,75.8%,105%,17.8%,86.1%,83.8%,83.6%,87.3%,84.7%,88.8%,105%,79.5%
CCOC(=O)c1[nH]c(-c2ccc(Cl)cc2)cc1-c1cccnc1,35.1%,68.4%,59.4%,10.5%,7.36% (active),17%,-1.79% (active),30.7%,24.5%,-15.5% (active),19%,6.33% (active),72.7%,40.3%,-2.78% (active),46.6%,10.9%,-24.8% (active),86.3%,14.3%
c1ccc2c(c1)Oc1cccnc1-n1nccc1-2,97.8%,77.3%,102%,104%,103%,90%,99.7%,99.6%,103%,119%,110%,104%,103%,93.5%,107%,102%,108%,106%,102%,101%
CS(=O)(=O)Nc1cccc(-c2ccc3ncnc(Nc4ccc(F)c(Cl)c4)c3c2)c1,42.6%,44.5%,15%,39.8%,20%,34.6%,-23.6% (active),25.3%,-6.08% (active),-33.3% (active),28.4%,11.2%,31%,-2.84% (active),23.7%,38.9%,3.13% (active),25.9%,49.4%,10.5%
CC(=O)n1cc(/C=C2\N=C(c3ccc(Cl)cc3)N(c3ccc(S(=O)(=O)Nc4nccs4)cc3)C2=O)c2ccccc21,89%,94.7%,85.8%,97.6%,82.1%,95.9%,60%,91%,88.6%,115%,102%,59.6%,120%,95.5%,86.7%,83%,85.6%,90.6%,99.7%,83.4%
COc1cc2c(cc1OCCCCC(=O)Nc1ccc(-c3nc4ccccc4s3)cc1)N=C[C@@H]1CCCN1C2=O,-11.4% (active),-43.7% (active),-0.382% (active),-2.65% (active),-19.5% (active),-53% (active),-54% (active),-42.2% (active),-6.44% (active),-60.5% (active),3.12% (active),-17.6% (active),-80.2% (active),14.7%,-83% (active),7.56% (active),18.3%,-46.6% (active),-47.1% (active),-59.3% (active)
O=C(COc1ccc(Cl)cc1)N1CCN(Cc2ccc3c(c2)OCO3)CC1,89.8%,101%,105%,101%,107%,81.1%,93.8%,96.3%,101%,96.1%,113%,84.8%,98.4%,87.2%,109%,95.9%,95.4%,104%,103%,111%
O=C(Nc1ccc(-n2cc(-c3ccncc3)c(-c3ccc(O)c(Cl)c3)n2)cc1)Nc1cccc(Cl)c1Cl,66%,73.7%,79.7%,87.6%,43%,16.5%,66.1%,38.9%,58.3%,39.1%,66.4%,39.6%,67.4%,27%,-8.38% (active),82%,37.6%,18.5%,90.7%,46.9%
COc1ccc2c(c1)C(=O)/C(=C/c1cccc(OCC(=O)c3ccccc3)c1)O2,41.4%,80.9%,108%,103%,93.1%,-58.8% (active),-67.7% (active),105%,104%,-12.5% (active),13.5%,-98.3% (active),45.1%,67.3%,-56.8% (active),36.2%,91.3%,-14.7% (active),42.9%,49.8%
Cc1cn(-c2cc(C(=O)Nc3cccc(-n4ccc5c(NC(=O)c6ccccc6)nccc54)c3)cc(C(F)(F)F)c2)cn1,22.5%,33.8%,32.9%,31.5%,-13.3% (active),-6.29% (active),-7.45% (active),-19% (active),-70.6% (active),-20.1% (active),-9.55% (active),4.74% (active),25.2%,4% (active),-89.8% (active),12%,-12.3% (active),-12.1% (active),40.6%,11.9%
CCCCC(=O)Nc1nc2ccc(SCCC)cc2s1,68.5%,49.7%,82.4%,51.8%,32%,20.8%,28.8%,35.8%,65%,51.6%,67.4%,16.5%,50%,51.9%,45.9%,61.6%,45.1%,50.5%,66.8%,37.3%
O=C(Nc1ccc(-n2ccc3c(NC(=O)c4ccccc4)ncnc32)cc1)c1ccc(Cl)c(C(F)(F)F)c1,56.5%,32.3%,44.1%,45.6%,-30.5% (active),89.4%,11.3%,-40.8% (active),54.9%,33.3%,23.1%,7.82% (active),26.9%,12.2%,19%,18.7%,11.7%,31.9%,46%,9.79% (active)
COc1ccc(Cl)cc1NC(=O)c1cc2c(n1C)-c1nc(NC(=O)C(C)C)sc1CC2,89.4%,61.3%,99.1%,85.7%,94%,91%,49.9%,71.5%,88.1%,96.8%,83.5%,79.8%,99.3%,30.5%,101%,71.2%,92.5%,-27.9% (active),88%,84.8%
